Experimental findings from PubChem BioAssay (NCATS) are described below.

The source made the active and inactive calls. Calls come from the whole dose curve.

This test in a line: qHTS drug screen for cell cycle checkpoint inhibitors in PARPi-resistant BRCA-mutant ovarian cancer cell lines. (AID 1963452). The note with it: PEO1/OlaR viability, CellTiter-Glo luminescence, 96 h, stronger effect = lower value. The source says:
Women's Malignancies Branch, Center for Cancer Research (CCR),
National Cancer Institute (NCI), National Institutes of Health (NIH), Bethesda, MD
Poly (ADP-ribose) polymerase inhibitors (PARPis) have changed the treatment paradigm in breast cancer gene (BRCA) - mutant high-grade serous ovarian carcinoma (HGSC). However, most patients eventually develop resistance to PARPis, highlighting an unmet need for improved therapeutic strategies. Using high-throughput drug screens, we identified ataxia telangiectasia and rad3-related protein/checkpoint kinase 1 (CHK1) pathway inhibitors as cytotoxic and further validated the activity of the CHK1 inhibitor (CHK1i) prexasertib in PARPi-sensitive and -resistant BRCA-mutant HGSC cells and xenograft mouse models. CHK1i monotherapy induced DNA damage, apoptosis, and tumor size reduction. We then conducted a phase 2 study (NCT02203513) of prexasertib in patients with BRCA-mutant HGSC. The treatment was well tolerated but yielded an objective response rate of 6% (1 of 17; one partial response) in patients with previous PARPi treatment. […] BRCA reversion mutation in previously PARPi-treated BRCA-mutant patients was not associated with resistance to CHK1i.
Among others, 1082 oncology drugs, both approved and investigational, were prioritized based on their status in clinical trial development. […] Drugs with average Z-AUC values less than -1.0 in all three cell lines were classified as "hits" resulting in 151 oncology drug hits. The screen also confirmed cross-resistance between olaparib and other PARPis (rucaparib, niraparib, and talazoparib) in PARPi-resistant PEO1/OlaR and PEO4.
[1] G. L. Lin, K. M. Wilson, M. Ceribelli, B. Z. Stanton, P. J. Woo, S. Kreimer, E. Y. Qin, X. Zhang, J. Lennon, S. Nagaraja, P. J. Morris, M. Quezada, S. M. Gillespie, D. Y. Duveau, A. M. Michalowski, P. Shinn, R. Guha, M. Ferrer, C. Klumpp-Thomas, S. Michael, C. McKnight, P. Minhas, Z. Itkin, E. H. Raabe, L. Chen, R. Ghanem, A. C. Geraghty, L. Ni, K. I. Andreasson, N. A. Vitanza, K. E.Warren, C. J. Thomas, M. Monje, Therapeutic strategies for diffuse midline glioma from high-throughput combination drug screening. Sci. Transl. Med. 11, (2019).
[2] T. M. Yamamoto, A. McMellen, Z. L. Watson, J. Aguilera, R. Ferguson, E. Nurmemmedov, T. Thakar, G. L. Moldovan, H. Kim, D. M. Cittelly, A. M. Joglar, E. P. Brennecke, H. Wilson, K. Behbakht, M. J. Sikora, B. G. Bitler, Activation of Wnt signaling promotes olaparib resistant ovarian cancer. Mol. Carcinog. 58, 1770 - 1782 (2019).
PROTOCOL TABLE (as described by Inglese J, Shamu CE and Guy RK. 2007)
SEQUENCE No. (e.g., 1, 2, 3, etc.); […] (e.g., Cells, Incubation, Reagent, etc.); VALUE; DESCRIPTION.
1; Compounds; 20nL; 1536-well white tissue culture-treated plates.
2; Cells; 5 uL; PEO1, PEO4, and PEO1/OlaR cells at 600 cells per well.
3; Incubation; 96 hr; 37C, 95% humidity, 5% CO2.
4; Reagent; 3 uL; CellTiter-Glo (Promega).
5; Incubation; 15 min; room temperature.
6; Detection; Luminescence, PHERAstar (BMG Labtech) plate reader.
NOTES (numbers refer to Sequence numbers above)
1. MIPE 5.0 compounds were acoustically dispensed by Echo Acoustic Liquid Handler (Beckman Coulter Life Sciences). Each compound was plated at an 11-point concentration range with 1:3 dilution. Bortezomib, a proteasome inhibitor (final concentration, 20 uM), was used as a positive.
2. PEO1, PEO4, and PEO1/OlaR were trypsinized and dispensed in 5 uLof growth medium using a Multidrop Combi dispenser at a density of 600 cells per well to allow compounds to be present during the exponential growth phase.
3. Plates were incubated for 96 hours at standard incubator conditions and covered by a stainless steel gasketed lid to prevent evaporation.
4. Three microliters of CellTiter-Glo (Promega) were added to each well.
5. Plates were incubated at room temperature for 15 min with a stainless-steel lid in place.
6. Luminescence readings were taken using PHERAstar (BMG Labtech). […]
On the technique in general: qHTS replaces the single test concentration by a dilution series.

[1] abbreviates: measured here: PEO1 parental Z-AUC.

As for `COc1ccc2nc3cc(Cl)ccc3c(Nc3cc(CN4CCCC4)c(O)c(CN4CCCC4)c3)c2n1`, the Z-AUC is 1.63 (inactive). Besides, under setting [1], the Z-AUC was 0.591. The Z-AUC (measured here: PEO4 Z-AUC) came out at 1.29.

Take `C[C@H](c1ccc(F)cc1CCCC(=O)O)N(c1cc(F)ccc1F)S(=O)(=O)c1ccc(Cl)cc1`: the Z-AUC was -0.634 (inactive). In addition, the Z-AUC under setting [1] is -0.271. The Z-AUC (measured here: PEO4 Z-AUC) is -0.797.

Regarding `COc1cccc(OC)c1-c1cc(C(=O)NC2(C(=O)O)C3CC4CC(C3)CC2C4)nn1-c1ccnc2cc(Cl)ccc12` (configuration not stated), the Z-AUC was 1.24 (inactive). In addition, the Z-AUC under setting [1] was determined as 0.986. Also, the Z-AUC (measured here: PEO4 Z-AUC) turned out to be 1.12.

Turning to `Cc1ccccc1C(C(=O)NC1CCCCC1)N(C(=O)CNc1ccc(C#N)cc1)c1cccc(F)c1` (configuration not stated), the Z-AUC was 0.169 (inactive). In addition, the Z-AUC under setting [1] stood at 0.0819. Moreover, the Z-AUC (measured here: PEO4 Z-AUC) came to 0.0144.

For `O[C@@H](COc1cccc2ncccc12)CN1CCN(C2c3ccccc3[C@@H]3[C@H](c4ccccc42)C3(F)F)CC1` (some centres not stated), the Z-AUC is -1.07 (inactive). Moreover, under setting [1], the Z-AUC was -1.13. Also, the Z-AUC (measured here: PEO4 Z-AUC) was -0.777.

On to `C[C@@]1(c2cc(-c3cncnc3)c(F)cc2F)CCSC(N)=N1`, for which the Z-AUC was 0.854 (inactive). Besides, the Z-AUC under setting [1] is 0.822. In addition, the Z-AUC (measured here: PEO4 Z-AUC) is 0.652.

Regarding `C#CCN(C)CC1=Cc2ccccc2Oc2ccccc21`, the Z-AUC was -0.343 (inactive). Moreover, the Z-AUC under setting [1] was -0.493. Besides, under “measured here: PEO4 Z-AUC”, the Z-AUC was -0.09.

As for `CC[C@H](CC#N)OC(=O)N[C@@H](C)c1cccc(NC(=O)Nc2ccc(-c3cnco3)c(OC)c2)c1`, the Z-AUC was 0.186 (inactive). For the same compound, the Z-AUC under setting [1] was -0.393. The Z-AUC (measured here: PEO4 Z-AUC) is -0.852.

As to `Cc1cc2nc3c(=O)[nH]c(=O)nc-3n(CC(O)C(O)C(O)CO)c2cc1C` (configuration not stated), the Z-AUC is -0.035 (inactive). Further, the Z-AUC under setting [1] was 0.9. Moreover, the Z-AUC (measured here: PEO4 Z-AUC) worked out at 1.

As to `Cc1ccc(S(=O)(=O)OCC(=O)Nc2ccc(C(=O)O)c(O)c2)cc1`, the Z-AUC is 1.67 (inactive). Further, under setting [1], the Z-AUC was found to be 1.37. Under “measured here: PEO4 Z-AUC”, the Z-AUC stood at 1.35.

As for `Fc1ccc(CNc2ncnc3ccc(F)cc23)cc1`, the Z-AUC is -0.894 (inactive). Besides, the Z-AUC under setting [1] was -1.29. The Z-AUC (measured here: PEO4 Z-AUC) was -1.17.

On to `CSc1cccc(Nc2ncc3cc(-c4c(Cl)cccc4Cl)c(=O)n(C)c3n2)c1`, for which the Z-AUC was 0.438 (inactive). Also, under setting [1], the Z-AUC stood at 0.39. Under “measured here: PEO4 Z-AUC”, the Z-AUC turned out to be 0.318.

Take `Nc1ccn([C@@H]2O[C@H](CO)[C@@H](O)[C@H]2O)c(=O)n1`: the Z-AUC is 0.821 (inactive). In addition, the Z-AUC under setting [1] amounted to 1.45. The Z-AUC (measured here: PEO4 Z-AUC) amounted to 1.4.

Take `CC(C)(C)c1nc(-c2cccc(NS(=O)(=O)c3c(F)cccc3F)c2F)c(-c2ccnc(N)n2)s1`: the Z-AUC is 1.26 (inactive). For the same compound, under setting [1], the Z-AUC stood at 1. For the same compound, the Z-AUC (measured here: PEO4 Z-AUC) worked out at 1.01.
